# Out of some 310,000 compounds screened, about 14,000 (4.5%) showed an effect of 50% or more. The effect is printed as a negative number. The sample holds strong results, similar compounds and a random draw of the others, so the mix is not that of the screen.
# Molecular target: human ether-à-go-go-related gene (hERG) potassium channel (human, UniProt Q12809)
# Experiment: primary screen, population patch clamp on CHO cells stably expressing hERG; higher = less effect of the substance
# 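Note: peak tail current of the secondary pulse compared with the same well before compound.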
# Sequence of human ether-à-go-go-related gene (hERG) potassium channel (Q12809 whole entry, looked up): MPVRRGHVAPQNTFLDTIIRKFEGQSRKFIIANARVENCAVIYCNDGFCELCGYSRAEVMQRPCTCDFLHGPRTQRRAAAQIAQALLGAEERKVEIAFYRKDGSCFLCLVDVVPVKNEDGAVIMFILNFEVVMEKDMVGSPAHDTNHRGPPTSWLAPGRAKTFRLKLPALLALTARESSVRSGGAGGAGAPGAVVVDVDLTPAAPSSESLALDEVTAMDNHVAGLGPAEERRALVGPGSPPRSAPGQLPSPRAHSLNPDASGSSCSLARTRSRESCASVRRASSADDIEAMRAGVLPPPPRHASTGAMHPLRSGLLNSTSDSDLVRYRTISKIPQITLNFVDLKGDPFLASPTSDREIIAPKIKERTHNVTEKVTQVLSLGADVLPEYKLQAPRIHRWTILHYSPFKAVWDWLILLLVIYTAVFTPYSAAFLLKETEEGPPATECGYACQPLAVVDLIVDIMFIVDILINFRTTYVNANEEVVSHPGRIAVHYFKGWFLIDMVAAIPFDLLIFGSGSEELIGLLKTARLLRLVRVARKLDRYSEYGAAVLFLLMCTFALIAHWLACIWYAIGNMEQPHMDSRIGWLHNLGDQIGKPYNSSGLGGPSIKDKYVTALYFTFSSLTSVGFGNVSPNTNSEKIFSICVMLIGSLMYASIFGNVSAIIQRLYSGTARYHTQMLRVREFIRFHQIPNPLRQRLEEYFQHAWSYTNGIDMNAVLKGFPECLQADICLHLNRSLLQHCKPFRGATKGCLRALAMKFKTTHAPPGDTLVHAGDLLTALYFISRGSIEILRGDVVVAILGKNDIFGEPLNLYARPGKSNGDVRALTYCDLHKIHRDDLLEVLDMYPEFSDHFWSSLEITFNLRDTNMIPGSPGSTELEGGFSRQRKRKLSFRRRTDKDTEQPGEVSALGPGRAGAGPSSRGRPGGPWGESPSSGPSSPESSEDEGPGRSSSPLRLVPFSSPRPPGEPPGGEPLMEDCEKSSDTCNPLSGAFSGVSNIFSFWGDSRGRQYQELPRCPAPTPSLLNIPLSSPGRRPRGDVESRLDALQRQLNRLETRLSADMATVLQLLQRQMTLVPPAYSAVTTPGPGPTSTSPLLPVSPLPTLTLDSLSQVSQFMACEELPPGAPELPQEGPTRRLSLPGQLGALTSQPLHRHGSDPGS
row,Structure (SMILES),"hERG current change (%, negative = inhibition) at 10uM"
1,CSCc1ccc(C(=O)NC2CC(C)(C)Cc3c2cnn3-c2ccc(F)cc2)o1 (centres unmarked),-56.5%
2,O=C(CN1CCN(Cc2ccccc2)CC1)N/N=C/c1ccccc1F,-29.3%
3,O=C(Nc1ccccc1SCC1CSc2nc3ccccc3c(=O)n21)c1ccccc1 (centres unmarked),-67.7%
4,CCOC(=O)c1c(NC(=O)CSc2nnc(CN3CCOCC3)n2C)sc2c1CCCC2,-30%
5,COc1ccc(CNC(=O)CN(Cc2ccccc2OC)C(=O)c2csnn2)cc1,-29%
6,O=C(/C=C/c1ccco1)Nc1ccc(CN2CCOCC2)cc1,-31.3%
7,Cc1c(-n2c(SCC(C)C)nc3ccccc3c2=O)c(=O)n(-c2ccccc2)n1C,0.437%
8,O=[N+]([O-])c1ccc(C(=S)N2CCC(Cc3ccccc3)CC2)cc1,-32.4%
9,COc1ccc(C(=O)c2cnc3ccccc3c2-c2ccccc2)cc1,-9.47%
10,CN(CC(=O)Nc1cccc(F)c1)C(=O)C1CCN(C(=O)c2ccc(Cl)cc2)CC1,-55.5%
11,COC(=O)c1cc([N+](=O)[O-])ccc1N1CCN(Cc2ccccc2)CC1,-72.2%
12,CC1Cc2ccccc2N1C(=S)NC(=O)c1ccc(Cl)cc1Cl (centres unmarked),4.89%
13,Cc1nc(CCNC(=O)COc2ccccc2)cs1,17.2%
14,COC(=O)c1ccc(OCC(O)CN(CC(C)C)CC(C)C)cc1 (centres unmarked),-4.37%
15,N#Cc1cc(F)c(N2CCNCC2)cc1Cl,3.42%
16,Cc1ccc([N+](=O)[O-])cc1N=C(c1ccc([N+](=O)[O-])cc1)N1CCOCC1,-20.8%
17,O=C(O)C(=O)O.S=C(NCCc1ccccc1)N1CCN(Cc2ccccc2)CC1,0.0203%
18,O=C(NCCCN1CCOCC1)/C(=C/c1ccco1)NC(=O)c1ccccc1,1.44%
19,Cc1nnc(SCc2ccc(Cl)cc2)n1CC1CCCO1 (centres unmarked),-3.26%
20,O=C(c1nnc(Cc2ccc(Cl)cc2)o1)N1CCOCC1,10.7%
21,O=C(C1=NN(c2ccccc2)C2C(=O)N(c3cccc(Cl)c3)C(=O)C12)c1ccccc1 (centres unmarked),1.55%
22,Cc1ccc(C(c2nnnn2Cc2cccs2)N2CCN(C(=O)c3ccco3)CC2)cc1 (centres unmarked),-62.5%

row,Structure (SMILES),"hERG current change (%, negative = inhibition) at 10uM"
1,CCN(CC)S(=O)(=O)c1ccc(OC)c(NC(=O)c2cccc([N+](=O)[O-])c2C)c1,-63.8%
2,Cc1nc(C(F)(F)F)nc(Nc2ccc(Br)cc2)c1C#N,12.2%
3,O=C(CN1CCN(Cc2ccc3c(c2)OCO3)CC1)Nc1ccc(N2CCOCC2)cc1,-6.54%
4,C/C(=N\NC(=O)c1cccc(S(=O)(=O)N2CCCC2)c1)c1ccc(C)cc1,-50.4%
5,CC(C)c1cc(C(=O)O)n(-c2ccccc2)n1,12.1%
6,CCN(C(=O)COC(=O)c1cc(-c2ccc(C)o2)nc2ccccc12)C1CCS(=O)(=O)C1 (centres unmarked),-66.7%
7,CCOc1cc(/C=C/C(=O)c2ccc(OC)c(CN3CCOCC3)c2)cc(Br)c1O,-32.5%
8,CCOC(=O)C1=NNC(C(=O)c2ccc(OC)cc2)C1c1ccccc1 (centres unmarked),-9.43%
9,Clc1ccc(C(c2ccccc2)N2CCN(c3ccccn3)CC2)cc1 (centres unmarked),-5.64%
10,N#CC(c1ccc(Cl)cc1)c1ccc2c(C(F)(F)F)cc(C(F)(F)F)nc2n1 (centres unmarked),6.7%
11,CCN1CCN(c2nc3c(C)cccn3c(=O)c2/C=C(\C#N)S(=O)(=O)c2ccc(Cl)cc2)CC1,-44.9%
12,O=C(c1ccc(-c2ccc([N+](=O)[O-])cc2)o1)N1CCCC(C(F)(F)F)C1 (centres unmarked),-17%
13,CCN(CC)C(=O)c1ccc2c(c1[N+](=O)[O-])C(=O)c1ccccc1C2=O,6.69%
14,COc1ccc([N+](=O)[O-])cc1NC(=O)c1cncc(Br)c1,-12.2%
15,COc1cc(CN(C)CC2CCCN(CCc3ccc(F)cc3)C2)c(Cl)cc1O (centres unmarked),-30%
16,COC(=O)c1sccc1NC(=O)c1c(-c2ccccc2)noc1C,-26.5%
17,CCCNC(=O)C1(CC2CC(c3ccccc3)=NO2)CCNCC1 (centres unmarked),23.5%
18,Clc1ccc(N2CCN(c3ncnc4c3oc3ccccc34)CC2)cc1,4.58%
19,COc1ccc(Cl)cc1NC(=O)CN(C(=O)c1ccco1)C1CCCCC1,-2.36%
20,CCOC(=O)N1CCN(C(=O)C(CC(C)C)NS(=O)(=O)c2ccc(C)cc2)CC1 (centres unmarked),-4.14%
21,Cc1ccc(S(=O)(=O)N2CCOCC2)cc1C(=O)N(C)CCOc1ccc(Cl)cc1,-64%
22,O=[N+]([O-])c1ccccc1NC1CCN(Cc2ccccc2)CC1,-64.4%

# From publication PMC4336329 (PLoS ONE, 2015)
